Results published in PubChem BioAssay (EPA / NIEHS).
The source made the active and inactive calls. The calls were made as follows: active = hit-call score of the fitted dose curve at least 0.9, where 1 is the maximum; inactive = score below 0.9.

What was measured:
Conditions in all cases: mRNA level, 48 h; actives raise or lower the signal
CYP2C9 (gene 1559) = experiment: LTEA_HepaRG_CYP2C9: Life Technologies and Expression Analysis (LTEA) Assay for CYP2C9 using HepaRG (AID 2283484)
Method in brief: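 Differentiated human HepaRG cells in serum-free induction medium were exposed 48 h to chemicals in 8-point half-log series from 100 uM (0.5% DMSO), in duplicate. CYP2C9 mRNA was measured by qRT-PCR, normalized to ACTB/GAPDH/POLR2A, with bidirectional fitting versus DMSO.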

CYP2E1 (gene 1571) = experiment: LTEA_HepaRG_CYP2E1: Life Technologies and Expression Analysis (LTEA) Assay for CYP2E1 using HepaRG (AID 2283485)
Method in brief: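 HepaRG cells in serum-free induction medium exposed 48 h to test chemicals, 8 half-log concentrations up to 100 uM in 0.5% DMSO, duplicate. CYP2E1 mRNA by qRT-PCR, normalized to ACTB, GAPDH, POLR2A; bidirectional fit versus DMSO.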

CYP4A11 (gene 1579) = experiment: LTEA_HepaRG_CYP4A11: Life Technologies and Expression Analysis (LTEA) Assay for CYP4A11 using HepaRG (AID 2283486)
Method in brief: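 CYP4A11 transcript levels were quantified by TaqMan qRT-PCR after HepaRG human liver cells were treated for 48 hours with test chemicals (top 100 uM, half-log dilutions, 0.5% DMSO). Gain or loss of signal was fitted relative to DMSO.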

[1] = read-out: Cytochrome P450 3A4 (Homo sapiens) (UniProt P08684); experiment: LTEA_HepaRG_CYP3A4: Life Technologies and Expression Analysis (LTEA) Assay for CYP3A4 using HepaRG (AID 2283487)
Method in brief: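 CYP3A4 transcript measured by TaqMan qRT-PCR and normalized to three housekeeping genes after 48 h chemical exposure of human HepaRG cells. Top concentration 100 uM, half-log steps, 0.5% DMSO vehicle; gain or loss fitted against DMSO baseline.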

[2] = read-out: DNA damage-inducible transcript 3 (DDIT3), DDIT3 (gene 1649); experiment: LTEA_HepaRG_DDIT3: Life Technologies and Expression Analysis (LTEA) Assay for DNA damage-inducible transcript 3 (DDIT3) using HepaRG (AID 2283488)
Method in brief: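 Differentiated human HepaRG cells in serum-free induction medium were exposed in duplicate for 48 h to 8 concentrations (top 100 uM, half-log steps, 0.5% DMSO). DDIT3 mRNA measured by TaqMan qRT-PCR, normalized to ACTB/GAPDH/POLR2A; bidirectional fit versus DMSO.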

[3] = read-out: Early growth response protein 1 (EGR1) transcription factor, EGR1 (gene 1958); experiment: LTEA_HepaRG_EGR1: Life Technologies and Expression Analysis (LTEA) Assay for Early growth response protein 1 (EGR1) transcription factor using HepaRG (AID 2283490)
Method in brief: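 Differentiated HepaRG cells in serum-free induction medium exposed 48 hours, duplicate, to 8 half-log concentrations up to 100 uM in 0.5% DMSO. EGR1 mRNA measured by TaqMan qRT-PCR, normalized to ACTB, GAPDH, POLR2A; bidirectional fit versus DMSO.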

[4] = read-out: Ezrin (EZR), EZR (gene 7430); experiment: LTEA_HepaRG_EZR: Life Technologies and Expression Analysis (LTEA) Assay for Ezrin (EZR) using HepaRG (AID 2283491)
Method in brief: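 HepaRG, 48 h chemical exposure, 8-pt half-log series from 100 uM, 0.5% DMSO vehicle, duplicates. Read-out: EZR mRNA by TaqMan qRT-PCR (Fluidigm array), housekeeping-normalized; bidirectional curve fit vs DMSO baseline.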

[5] = read-out: Cytochrome P450 3A7 (Homo sapiens) (UniProt P24462); experiment: LTEA_HepaRG_CYP3A7: Life Technologies and Expression Analysis (LTEA) Assay for CYP3A7 using HepaRG (AID 2283492)
Method in brief: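 CYP3A7 transcript levels were read by TaqMan qRT-PCR on Fluidigm arrays after 48 h chemical exposure of human HepaRG cells, with housekeeping-gene normalisation. Eight half-log concentrations up to 100 uM in 0.5% DMSO were tested in duplicate.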

CYP3A5 (gene 1577) = experiment: LTEA_HepaRG_CYP3A5: Life Technologies and Expression Analysis (LTEA) Assay for CYP3A5 using HepaRG (AID 2283493)
Method in brief: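 Differentiated HepaRG cells in serum-free induction medium were dosed 48 h with test chemicals (8-point half-log series, top 100 uM, 0.5% DMSO, duplicate). CYP3A5 mRNA measured by qRT-PCR, normalized to ACTB, GAPDH, POLR2A; bidirectional fit versus DMSO.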

[6] = read-out: Fatty Acid-Binding Protein 1 (FABP1), FABP1 (gene 2168); experiment: LTEA_HepaRG_FABP1: Life Technologies and Expression Analysis (LTEA) Assay for Fatty Acid-Binding Protein 1 (FABP1) using HepaRG (AID 2283494)
Method in brief: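 Differentiated human HepaRG cells exposed 48 h in serum-free induction medium to eight half-log concentrations up to 100 uM (0.5% DMSO), duplicate. FABP1 mRNA by qRT-PCR, normalised to ACTB, GAPDH, POLR2A; bidirectional fitting against DMSO.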

[7] = read-out: Cytochrome P450 7A1 (Homo sapiens) (UniProt P22680); experiment: LTEA_HepaRG_CYP7A1: Life Technologies and Expression Analysis (LTEA) Assay for Cytochrome P450 7A1 (CYP7A1) using HepaRG (AID 2283496)
Method in brief: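 Gene expression endpoint in human HepaRG liver cells treated for 48 h with test chemicals (up to 100 uM, 0.5% DMSO). Values come from bidirectional concentration-response fitting versus DMSO.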

[8] = read-out: Glutathione S-Transferase (GSTA2), GSTA2 (gene 2939); experiment: LTEA_HepaRG_GSTA2: Life Technologies and Expression Analysis (LTEA) Assay for Glutathione S-Transferase (GSTA2) using HepaRG (AID 2283497)
Method in brief: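 Differentiated human HepaRG cells were exposed in duplicate for 48 h in serum-free induction medium, 8 points from 100 uM top in half-log steps, 0.5% DMSO. GSTA2 mRNA was measured by TaqMan qRT-PCR, normalized to ACTB, GAPDH and POLR2A; bidirectional fit versus DMSO.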

[9] = read-out: Glutamate-cysteine ligase catalytic (GCLC), GCLC (gene 2729); experiment: LTEA_HepaRG_GCLC: Life Technologies and Expression Analysis (LTEA) Assay for Glutamate-cysteine ligase catalytic (GCLC) using HepaRG (AID 2283498)
Method in brief: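 Differentiated HepaRG cells exposed 48 h in serum-free induction medium, eight-point half-log series topping at 100 uM in 0.5% DMSO, duplicates. GCLC mRNA by qRT-PCR normalized to ACTB, GAPDH and POLR2A, fitted bidirectionally versus DMSO.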

[10] = read-out: growth arrest and DNA damage 45 (GADD45G), GADD45G (gene 10912); experiment: LTEA_HepaRG_GADD45G: Life Technologies and Expression Analysis (LTEA) Assay for growth arrest and DNA damage 45 (GADD45G) using HepaRG (AID 2283499)
Method in brief: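 HepaRG, 48 h exposure, top 100 uM, half-log 8-point series, 0.5% DMSO vehicle, duplicates. Readout: GADD45G transcript by qRT-PCR (Fluidigm array), housekeeping-normalised (ACTB/GAPDH/POLR2A). Bidirectional curve fit vs DMSO baseline.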

[11] = read-out: Glutamate-cysteine ligase regulatory (GCLM), GCLM (gene 2730); experiment: LTEA_HepaRG_GCLM: Life Technologies and Expression Analysis (LTEA) Assay for Glutamate-cysteine ligase regulatory (GCLM) using HepaRG (AID 2283500)
Method in brief: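 Differentiated human HepaRG cells exposed 48 h in serum-free induction medium to 8-point half-log concentrations (top 100 uM, 0.5% DMSO), in duplicate. GCLM mRNA quantified by qRT-PCR, normalized to ACTB, GAPDH, POLR2A; bidirectional fitting versus DMSO.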

[12] = read-out: Glutathione S-transferase M3 (GSTM3), GSTM3 (gene 2947); experiment: LTEA_HepaRG_GSTM3: Life Technologies and Expression Analysis (LTEA) Assay for Glutathione S-transferase M3 (GSTM3) using HepaRG (AID 2283501)
Method in brief: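 qRT-PCR read-out of GSTM3 transcript, normalized to three housekeeping genes, from human HepaRG cells after 48 h chemical exposure. Eight-point half-log series, top 100 uM, 0.5% DMSO vehicle; gain or loss fitted relative to DMSO baseline.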

[13] = read-out: Heat shock 70 kDa protein 1 (HSPA1A), gene 3303; experiment: LTEA_HepaRG_HSPA1A: Life Technologies and Expression Analysis (LTEA) Assay for Heat shock 70 kDa protein 1 (HSPA1A) using HepaRG (AID 2283502)
Method in brief: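 Differentiated human HepaRG cells in serum-free induction medium were exposed in duplicate for 48 h to eight concentrations (top 100 uM, half-log steps, 0.5% DMSO). HSPA1A mRNA was quantified by qRT-PCR, normalized to ACTB, GAPDH and POLR2A, and fitted bidirectionally against DMSO.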

[14] = read-out: Hypoxia-inducible factor 1-alpha (Homo sapiens) (UniProt Q16665); experiment: LTEA_HepaRG_HIF1A: Life Technologies and Expression Analysis (LTEA) Assay for Hypoxia-inducible factor 1 (HIF1A) Trancription factor using HepaRG (AID 2283503)
Method in brief: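 HepaRG, 48 h exposure, 8-pt half-log series from 100 uM, 0.5% DMSO vehicle, duplicates. Readout: HIF1A transcript by qRT-PCR (Fluidigm array), housekeeping-normalised. Bidirectional curve fit vs DMSO baseline.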

[15] = read-out: Cytochrome P450 4A22 (Homo sapiens) (UniProt Q5TCH4); experiment: LTEA_HepaRG_CYP4A22: Life Technologies and Expression Analysis (LTEA) Assay for Cytochrome P450 4A22 (CYP4A22) using HepaRG (AID 2283495)
Method in brief: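 HepaRG, 48 h post-plating -> serum-free induction medium; dosed 48 h, duplicate, 8 conc. (100 uM top, half-log), 0.5% DMSO. Readout: CYP4A22 mRNA by qRT-PCR, ACTB/GAPDH/POLR2A normalization; gain/loss fit relative to DMSO.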

[16] = read-out: Pro-epidermal growth factor (Homo sapiens) (UniProt P01133); experiment: LTEA_HepaRG_EGF: Life Technologies and Expression Analysis (LTEA) Assay for Epidermal growth factor (EGF) using HepaRG (AID 2283489)
Method in brief: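 qRT-PCR readout of EGF transcript after 48 h chemical exposure of HepaRG cells; eight concentrations from 100 uM down in half-log steps, duplicate wells, 0.5% DMSO vehicle. Bidirectional curve fitting against DMSO baseline.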

Measured: AC50

Chain of Hypoxia-inducible factor 1-alpha (Homo sapiens) (Q16665 whole entry, looked up): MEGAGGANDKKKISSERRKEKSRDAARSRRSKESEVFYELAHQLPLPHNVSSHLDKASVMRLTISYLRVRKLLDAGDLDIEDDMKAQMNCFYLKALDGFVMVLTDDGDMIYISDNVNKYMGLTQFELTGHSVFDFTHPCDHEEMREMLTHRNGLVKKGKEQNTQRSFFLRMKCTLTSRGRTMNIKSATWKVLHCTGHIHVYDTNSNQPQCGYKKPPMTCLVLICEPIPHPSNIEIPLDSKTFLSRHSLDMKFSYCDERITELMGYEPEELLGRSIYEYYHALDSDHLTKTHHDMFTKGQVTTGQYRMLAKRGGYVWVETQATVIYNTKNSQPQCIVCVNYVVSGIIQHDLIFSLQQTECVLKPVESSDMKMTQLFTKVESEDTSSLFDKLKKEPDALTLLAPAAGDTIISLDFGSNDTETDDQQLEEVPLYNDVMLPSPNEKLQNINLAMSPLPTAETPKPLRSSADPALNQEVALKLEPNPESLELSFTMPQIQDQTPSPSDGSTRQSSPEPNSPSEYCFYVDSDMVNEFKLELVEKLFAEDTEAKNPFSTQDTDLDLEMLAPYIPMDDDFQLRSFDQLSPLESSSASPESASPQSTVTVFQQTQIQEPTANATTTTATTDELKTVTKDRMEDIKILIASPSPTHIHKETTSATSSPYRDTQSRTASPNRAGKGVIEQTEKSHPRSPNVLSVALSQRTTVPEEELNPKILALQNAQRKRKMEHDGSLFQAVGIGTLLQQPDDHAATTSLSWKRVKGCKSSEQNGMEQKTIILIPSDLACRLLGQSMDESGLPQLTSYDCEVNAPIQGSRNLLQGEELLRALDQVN
Chain of Cytochrome P450 3A4 (Homo sapiens) (P08684 whole entry, looked up): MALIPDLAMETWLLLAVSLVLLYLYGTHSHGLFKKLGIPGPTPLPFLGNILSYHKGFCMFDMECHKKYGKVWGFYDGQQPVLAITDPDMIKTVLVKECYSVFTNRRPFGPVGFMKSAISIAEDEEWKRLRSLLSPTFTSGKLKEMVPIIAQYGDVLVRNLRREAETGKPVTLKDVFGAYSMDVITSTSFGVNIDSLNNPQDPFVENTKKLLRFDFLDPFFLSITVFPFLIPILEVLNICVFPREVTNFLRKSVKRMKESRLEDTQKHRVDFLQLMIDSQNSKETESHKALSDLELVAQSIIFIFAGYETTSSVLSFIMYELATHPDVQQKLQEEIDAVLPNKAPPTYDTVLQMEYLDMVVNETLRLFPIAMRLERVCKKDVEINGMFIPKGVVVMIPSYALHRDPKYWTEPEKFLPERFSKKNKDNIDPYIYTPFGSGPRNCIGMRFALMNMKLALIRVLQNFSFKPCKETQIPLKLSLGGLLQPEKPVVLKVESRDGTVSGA
Chain of Cytochrome P450 3A7 (Homo sapiens) (P24462 whole entry, looked up): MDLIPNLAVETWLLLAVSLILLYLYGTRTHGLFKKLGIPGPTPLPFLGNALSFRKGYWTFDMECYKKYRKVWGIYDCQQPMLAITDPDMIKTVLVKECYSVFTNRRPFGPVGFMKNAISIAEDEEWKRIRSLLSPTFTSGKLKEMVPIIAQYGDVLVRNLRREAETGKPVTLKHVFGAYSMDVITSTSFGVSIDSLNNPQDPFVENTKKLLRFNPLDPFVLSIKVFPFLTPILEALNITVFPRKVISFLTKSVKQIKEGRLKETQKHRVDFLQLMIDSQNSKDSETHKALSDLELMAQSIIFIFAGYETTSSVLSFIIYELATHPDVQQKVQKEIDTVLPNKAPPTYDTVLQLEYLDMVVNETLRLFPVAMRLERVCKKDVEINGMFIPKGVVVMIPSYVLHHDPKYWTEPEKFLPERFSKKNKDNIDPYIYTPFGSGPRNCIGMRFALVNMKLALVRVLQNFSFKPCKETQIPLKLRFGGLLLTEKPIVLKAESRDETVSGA

CCCOCC(=Nc1ccc(Cl)cc1C(F)(F)F)n1ccnc1
inactive: [3] | [4] | [10] | [11] | [12]
active: CYP2C9 (gene 1559) 20.3 µM | CYP2E1 (gene 1571) 13.2 µM | CYP4A11 (gene 1579) 23 µM | [1] 73.5 µM | [2] 72.4 µM | [5] 23 µM | CYP3A5 (gene 1577) 71 µM | [6] 14.6 µM | [7] 30.6 µM | [8] 35 µM | [9] 91 µM | [13] 81.9 µM | [14] 87.3 µM

FC(F)C(F)(F)OCC(Cn1cncn1)c1ccc(Cl)cc1Cl (centres undefined)
active: CYP2C9 (gene 1559) 38.1 µM | CYP2E1 (gene 1571) 16.1 µM | CYP4A11 (gene 1579) 28.8 µM | [1] 35.2 µM | [2] 28.7 µM | [3] 11.1 µM | [5] 49.8 µM | CYP3A5 (gene 1577) 83 µM | [6] 34.8 µM | [15] 16.6 µM | [7] 44.6 µM | [8] 38.7 µM | [10] 11.1 µM | [11] 13 µM | [12] 73.6 µM | [13] 83.4 µM | [14] 76.4 µM
inactive: [9]

CCC(CC)Nc1c([N+](=O)[O-])cc(C)c(C)c1[N+](=O)[O-]
active: CYP2E1 (gene 1571) 64.7 µM | [1] 25.4 µM | [5] 16.7 µM | [6] 50 µM
not listed: [15] | [16]
inactive: all other assays above

CCOP(=S)(OCC)Oc1ccc2c(C)c(Cl)c(=O)oc2c1
active: CYP2E1 (gene 1571) 31.6 µM | CYP4A11 (gene 1579) 50 µM | [2] 80.3 µM | [6] 24.6 µM | [7] 15.5 µM | [8] 82 µM | [10] 50 µM
not listed: [1] | [15] | [16]
inactive: all other assays above

C=C(C)[C@H]1Cc2c(ccc3c2O[C@@H]2COc4cc(OC)c(OC)cc4[C@@H]2C3=O)O1
active: CYP2C9 (gene 1559) 3.67 µM | CYP2E1 (gene 1571) 0.591 µM | CYP4A11 (gene 1579) 0.838 µM | [2] 1.27 µM | [16] 50 µM | [3] 15.7 µM | [4] 1 µM | CYP3A5 (gene 1577) 11.5 µM | [6] 1.25 µM | [15] 0.834 µM | [7] 3.69 µM | [8] 3 µM | [10] 1.18 µM | [11] 2.57 µM | [12] 23.9 µM | [13] 28.9 µM | [14] 23.8 µM
inactive: [9]
